Data taken from PubChem BioAssay (Tox21).
“And” between values parts separate entries of the source, which are not always exact repeats. Equal entries are not always repeated. Inconclusive results are not listed. The source made the active and inactive calls. Unless noted, calls follow the shape of the dose curve; as a rule, active = well fitted curve in the direction sought with a large enough effect in the repeat runs; inconclusive = weak or mixed curves; inactive = no such curve, though single readings can be large; an effect the other way counts as inactive or inconclusive.

Experiments:
[1] = qHTS assay to identify small molecule agonists of H2AX (AID 1224845; active = well fitted activation curve with a large enough effect in the signal ratio in the repeat runs, not every such curve was filed as active; the % refers to the signal ratio)
In short: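 Wild-type CHO-K1 cells plated overnight, then exposed 3 hr at 37C to compounds at 15 concentrations (0.76% DMSO). Lysed, then HTRF anti-pH2AX(S139)-cryptate/anti-H2AX-d2 detection after 24 hr at room temperature; emissions 665 and 620 nm.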

[2] = qHTS assay to identify small molecule agonists of the hypoxia (HIF-1) signaling pathway (AID 1224846; active = well fitted activation curve with a large enough effect in the signal ratio in the repeat runs, not every such curve was filed as active; the % refers to the signal ratio)
In short: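 Agonist mode reporter screen. ME-180 cells stably expressing bla under HRE control received test compounds in DMSO for 17 hrs (37C, 5% CO2), and beta-lactamase activity was then detected with the CCF4-AM FRET substrate.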

[3] = qHTS assay to identify small molecule agonists of H2AX - cell viability counter screen (AID 1224847; calls by dose curve; also: top concentration of the series differs between compounds; nearly all actives have a fitted effect of over 30% in size)
In short: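 CHO-K1 cells plated overnight at 37C, then exposed 3 h at 37C to compounds at 15 concentrations (0.76% DMSO final). Viability by CellTiter-Glo luminescence after 30 min at room temperature.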

[4] = qHTS RealTime-Glo MT Cell Viability Assay in HepG2 cells - 24 hour (AID 1224867); also: nearly all actives have a fitted effect of over 50% in size
In short: (§1)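 Luminescence read-out: viable HepG2 cells reduce a prosubstrate to a NanoLuc substrate, giving a signal proportional to live cell number. Reads taken at 0, 8, 16, 24, 32 and 40 h of compound exposure at 37 C.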

[5] = qHTS RealTime-Glo MT Cell Viability Assay in HEK293 cells - 32 hour (AID 1224868); also: top concentration of the series differs between compounds; nearly all actives have a fitted effect of over 50% in size
In short: (§2)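 Nonlytic real-time viability readout: viable cells convert prosubstrate to NanoLuc substrate, giving luminescence proportional to live cell number. HEK293, 600 cells/well, compound added after 5 h, continuous culture at 37 C.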

[6] = A CellTox Green Cytotoxicity Assay to monitor cytotoxicity in HEK293 cells - 0 hour (AID 1224869); also: nearly all actives have a fitted effect of over 50% in size
In short: (§3)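 Dead-cell fluorescence measured kinetically: asymmetric cyanine dye, HEK293, 600 cells/well, 5 h settle, 23 nL cpd/DMSO, 37 C, reads 0–40 h every 8 h.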

[7] = qHTS RealTime-Glo MT Cell Viability Assay in HepG2 cells - 40 hour (AID 1224870); also: nearly all actives have a fitted effect of over 50% in size
In short: (§4)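 HepG2 cells mixed with RealTime-Glo MT reagents (NanoLuc plus cell-permeant prosubstrate) were seeded at 600 cells/well, incubated 5 h at 37 C/5% CO2, then pinned with compounds in DMSO; nonlytic luminescence tracked viability during 40 h treatment.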

[8] = A CellTox Green Cytotoxicity Assay to monitor cytotoxicity in HEK293 cells - 40 hour (AID 1224871); also: nearly all actives have a fitted effect of over 45% in size
In short: as §3

[9] = qHTS RealTime-Glo MT Cell Viability Assay in HEK293 cells - 16 hour (AID 1224872)
In short: as §2

[10] = qHTS RealTime-Glo MT Cell Viability Assay in HepG2 cells - 8 hour (AID 1224873); also: nearly all actives have a fitted effect of over 55% in size
In short: as §4

[11] = qHTS RealTime-Glo MT Cell Viability Assay in HEK293 cells - 40 hour (AID 1224874); conditions: RealTime-Glo luminescence; max response: active compounds read low; also: nearly all actives have a fitted effect of over 50% in size
In short: (§5)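 600 HEK293 cells per well, dispensed already mixed with RealTime-Glo MT reagents. Compound dosing came 5 h later. The same wells were read for luminescence at 0, 8, 16, 24, 32 and 40 h of exposure at 37 C.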

[12] = A CellTox Green Cytotoxicity Assay to monitor cytotoxicity in HepG2 cells - 16 hour (AID 1224876); also: nearly all actives have a fitted effect of over 45% in size
In short: (§6)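 First, HepG2 cells (600/well) mixed with reagent were plated; second, after 5 h at 37 C they received compounds via pintool; third, fluorescence was measured at 0 h through 40 h at 8 h intervals.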

[13] = qHTS RealTime-Glo MT Cell Viability Assay in HepG2 cells - 32 hour (AID 1224877); also: nearly all actives have a fitted effect of over 55% in size
In short: as §1

[14] = A CellTox Green Cytotoxicity Assay to monitor cytotoxicity in HepG2 cells - 24 hour (AID 1224878); also: nearly all actives have a fitted effect of over 45% in size
In short: as §6

[15] = A CellTox Green Cytotoxicity Assay to monitor cytotoxicity in HepG2 cells - 40 hour (AID 1224879); also: nearly all actives have a fitted effect of over 40% in size
In short: as §6

[16] = qHTS RealTime-Glo MT Cell Viability Assay in HEK293 cells - 0 hour (AID 1224880); also: top concentration of the series differs between compounds; nearly all actives have a fitted effect of over 45% in size
In short: as §5

[17] = A CellTox Green Cytotoxicity Assay to monitor cytotoxicity in HEK293 cells - 32 hour (AID 1224881); also: nearly all actives have a fitted effect of over 40% in size
In short: as §3

[18] = A CellTox Green Cytotoxicity Assay to monitor cytotoxicity in HEK293 cells - 24 hour (AID 1224875)
In short: as §3
% is scaled to controls: 0 for no effect and ±100 for the full control effect.

CC(=O)C(C)C
inactive: Potency [1] | outcome [2] | Potency [3] | Potency [4] | Potency [5] | Potency [6] | Potency [7] | Potency [8] | Potency [9] | Potency [10] | max response [11] 9.65% | Potency [12] | Potency [13] | Potency [14] | Potency [15] | Potency [16] | Potency [17]

CCCOC(=O)NCCCN(C)C
inactive: Potency [1] | outcome [2] | Potency [3] | Potency [4] | Potency [5] | Potency [6] | Potency [7] | Potency [8] | Potency [9] | Potency [10] | max response [11] 3.11% and 1.66% | Potency [18] | Potency [12] | Potency [13] | Potency [14] | Potency [15] | Potency [16] | Potency [17]

CC(=O)c1nccs1
inactive: Potency [1] | outcome [2] | Potency [3] | Potency [4] | Potency [5] | Potency [6] | Potency [7] | Potency [8] | Potency [9] | Potency [10] | max response [11] 1.39% and 3.29% | Potency [18] | Potency [12] | Potency [13] | Potency [14] | Potency [15] | Potency [16] | Potency [17]

CCCCCCCCCCCC(=O)N(C)CC(=O)O
inactive: Potency [1] | outcome [2] | Potency [3] | Potency [4] | Potency [5] | Potency [6] | Potency [7] | cytotoxicity increase [8] 3.46% [at 6.97 µM] | Potency [9] | Potency [10] | max response [11] 1.1% and -15.4% | Potency [12] | Potency [13] | Potency [14] | cytotoxicity increase [15] 1.38% [at 6.97 µM] | Potency [16] | cytotoxicity increase [17] 0.815% [at 6.97 µM]

Cc1ccc([N+](=O)[O-])cc1N
inactive: Potency [1] | outcome [2] | Potency [3] | Potency [4] | Potency [5] | Potency [6] | Potency [7] | Potency [8] | Potency [9] | Potency [10] | max response [11] 10.1% and 0.36% | Potency [12] | Potency [13] | Potency [14] | Potency [15] | Potency [16] | Potency [17]

NC(=O)NC(N)=O
inactive: Potency [1] | outcome [2] | Potency [3] | Potency [4] | Potency [5] | Potency [6] | Potency [7] | Potency [8] | Potency [9] | Potency [10] | max response [11] 1.11% and 4.69% | Potency [12] | Potency [13] | Potency [14] | Potency [15] | Potency [16] | Potency [17]

Cc1cccc(C)c1[N+](=O)[O-]
inactive: Potency [1] | outcome [2] | Potency [3] | Potency [4] | Potency [5] | Potency [6] | Potency [7] | Potency [8] | Potency [9] | Potency [10] | max response [11] -0.329% | Potency [12] | Potency [13] | Potency [14] | Potency [15] | Potency [17]

CCOC(=O)c1ccc(O)cc1
inactive: Potency [1] | outcome [2] | Potency [3] | Potency [4] | Potency [5] | Potency [6] | Potency [7] | Potency [8] | Potency [9] | Potency [10] | max response [11] -23.5% and -3.47% | Potency [12] | Potency [13] | Potency [14] | Potency [15] | Potency [16] | Potency [17]

CC(O)CNCC(C)O (centres undefined)
inactive: Potency [1] | outcome [2] | Potency [3] | Potency [4] | Potency [5] | Potency [6] | Potency [7] | Potency [8] | Potency [9] | Potency [10] | max response [11] 3.16% | Potency [18] | Potency [12] | Potency [13] | Potency [14] | Potency [15] | Potency [17]

CC(C)c1ccc(C(C)C)cc1
inactive: Potency [1] | outcome [2] | Potency [3] | Potency [4] | Potency [5] | Potency [6] | Potency [7] | Potency [8] | Potency [9] | Potency [10] | max response [11] 6.04% and 0.0055% | Potency [12] | Potency [13] | Potency [14] | Potency [15] | Potency [16] | Potency [17]

CC/C(C)=N/O
inactive: Potency [1] | outcome [2] | Potency [3] | Potency [4] | Potency [5] | Potency [6] | Potency [7] | Potency [8] | Potency [9] | Potency [10] | max response [11] 0.953% and 3.11% | Potency [12] | Potency [13] | Potency [14] | Potency [15] | Potency [16] | Potency [17]

Cc1ccncc1
inactive: Potency [1] | outcome [2] | Potency [3] | Potency [4] | Potency [5] | Potency [6] | Potency [7] | Potency [8] | Potency [9] | Potency [10] | max response [11] 1.94% and -1.5% | Potency [12] | Potency [13] | Potency [14] | Potency [15] | Potency [17]

CN1CCCC1=O
inactive: Potency [1] | outcome [2] | Potency [3] | Potency [4] | Potency [6] | Potency [7] | Potency [8] | Potency [9] | Potency [10] | max response [11] 8.67% and -2.64% | Potency [18] | Potency [12] | Potency [13] | Potency [14] | Potency [15] | Potency [16] | Potency [17]

Cc1ccccc1Cl
inactive: Potency [1] | outcome [2] | Potency [3] | Potency [4] | Potency [5] | Potency [6] | Potency [7] | Potency [8] | Potency [9] | Potency [10] | max response [11] 1.86% | Potency [18] | Potency [12] | Potency [13] | Potency [14] | Potency [15] | Potency [16] | Potency [17]
